Among the data in PubChem BioAssay (EPA / NIEHS) are outcome and AC50 values, retold here.

Calls of active or inactive are those of the source. How the source made its calls: active means hit-call score of the fitted dose curve at least 0.9, where 1 is the maximum; inactive means score below 0.9.

Assay [1] in a line: BSK_CASM3C_SRB: Viability Assessment in the BioMAP Diversity Plus: CASM3C Assay (AID 2283050).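 Further: total protein by SRB staining as cytotoxicity measure in parallel cultures.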 The following applies: primary human coronary artery smooth muscle cells.
Read-out in assay [2]: Thrombomodulin, THBD (gene 7056)
Nature of the assay: BSK_CASM3C_Thrombomodulin: BioMAP Diversity Plus: CASM3C Assay for Thrombomodulin Biomarker Activity (AID 2283051).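 Further: thrombomodulin protein level measured by ELISA 24 h after dosing.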 The note with it: primary human coronary artery smooth muscle cells; actives raise or lower the signal.

Read-out in assay [3]: Tissue Factor, F3 (gene 2152)
The assay can be described thus: BSK_CASM3C_TissueFactor: BioMAP Diversity Plus: CASM3C Assay for Tissue Factor Biomarker Activity (AID 2283052).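 Further: cell surface tissue factor protein level read by ELISA.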 The note with it: primary human coronary artery smooth muscle cells; actives raise or lower the signal.

Read-out in assay [4]: Interferon-gamma inducible Protein 10 (IP10), CXCL10 (gene 3627)
Nature of the assay: BSK_hDFCGF_IP10: BioMAP Diversity Plus: hDFCGF Assay for Interferon-gamma inducible Protein 10 (IP10) Biomarker Activity (AID 2283053). The note with it: primary human foreskin fibroblasts; actives raise or lower the signal. The essentials:
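IP-10 levels, quantified by ELISA, are taken from human foreskin fibroblast cultures 24 h after chemical treatment, with DMSO serving as negative control and baseline for bidirectional analysis.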

Read-out in assay [5]: Urokinase-type plasminogen activator receptor (uPAR), PLAUR (gene 5329)
Nature of the assay: BSK_CASM3C_uPAR: BioMAP Diversity Plus: CASM3C Assay for Urokinase-type plasminogen activator receptor (uPAR) Biomarker Activity (AID 2283054).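 Further: cell-surface uPAR protein level quantified by ELISA.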 The note with it: primary human coronary artery smooth muscle cells; actives raise or lower the signal.

Read-out in assay [6]: Vascular cell adhesion molecule 1 (VCAM1), VCAM1 (gene 7412)
The assay can be described thus: BSK_CASM3C_VCAM1: BioMAP Diversity Plus: CASM3C Assay for Vascular cell adhesion molecule 1 (VCAM1) Biomarker Activity (AID 2283055).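 Further: VCAM-1 protein level quantified by ELISA on the cells.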 The note with it: primary human coronary artery smooth muscle cells; actives raise or lower the signal.

Read-out in assay [7]: Collagen III, COL3A1 (gene 1281)
The assay can be described thus: BSK_hDFCGF_CollagenIII: BioMAP Diversity Plus: hDFCGF Assay for Collagen III Biomarker Activity (AID 2283056). The following applies: primary human foreskin fibroblasts; actives raise or lower the signal. The procedure, abridged:
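ELISA readout of Collagen III in human dermal (foreskin) fibroblasts, taken 24 h post-treatment. Gain or loss relative to DMSO vehicle fitted in both directions.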

Read-out in assay [8]: Epidermal growth factor receptor (EGFR), EGFR (gene 1956)
Nature of the assay: BSK_hDFCGF_EGFR: BioMAP Diversity Plus: hDFCGF Assay for Epidermal growth factor receptor (EGFR) Biomarker Activity (AID 2283057). The following applies: primary human foreskin fibroblasts; actives raise or lower the signal. The essentials:
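Measured by ELISA: EGFR levels on primary human foreskin fibroblasts 24 h after chemical treatment, analysed relative to DMSO with bidirectional fitting.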

Read-out in assay [9]: Interleukin-8 (IL8), CXCL8 (gene 3576)
Nature of the assay: BSK_hDFCGF_IL8: BioMAP Diversity Plus: hDFCGF Assay for Interleukin-8 (IL8) Biomarker Activity (AID 2283058). The following applies: primary human foreskin fibroblasts; actives raise or lower the signal. The procedure, abridged:
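IL-8 levels read by ELISA at 24 hours after dosing human skin fibroblast cultures. Parallel SRB staining assessed overt cytotoxicity, and gain or loss of signal was fitted against DMSO control.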

Assay [10] in a line: BSK_hDFCGF_Proliferation: Cell Proliferation Assessment in the BioMAP Diversity Plus: hDFCGF Assay (AID 2283059).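 Further: curves fitted for both rise and fall of signal versus DMSO baseline.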 The following applies: primary human foreskin fibroblasts. The essentials: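 Primary human foreskin fibroblasts, sub-confluent; […]; 10% TCA fix, 0.1% SRB stain, A560 total protein. Gain/loss fitted bidirectionally vs DMSO control.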
A short description of assay [11]: BSK_hDFCGF_SRB: Viability Assessment in the BioMAP Diversity Plus: hDFCGF Assay (AID 2283061).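 Further: cells exposed to compound for 24 h before the read.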 The following applies: primary human foreskin fibroblasts. The procedure, abridged:
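Viability was read as total protein: after 10% TCA fixation, wells were stained with 0.1% sulforhodamine B and read at 560 nm. Primary human foreskin fibroblasts were dosed for 24 h, with bidirectional fitting versus DMSO.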

Read-out in assay [12]: TIMP metallopeptidase inhibitor 1 (TIMP1), TIMP1 (gene 7076)
Nature of the assay: BSK_hDFCGF_TIMP1: BioMAP Diversity Plus: hDFCGF Assay for TIMP metallopeptidase inhibitor 1 (TIMP1) Biomarker Activity (AID 2283062). The note with it: primary human foreskin fibroblasts; actives raise or lower the signal. The procedure, abridged: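 TIMP-1 measured by ELISA 24 h after chemical dosing of primary human skin fibroblasts, with gain or loss fitted relative to DMSO. Parallel SRB staining (560 nm) monitored overt cytotoxicity.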

Read-out in assay [13]: Matrix Metallopeptidase 1 (MMP1), MMP1 (gene 4312)
The assay can be described thus: BSK_hDFCGF_MMP1: BioMAP Diversity Plus: hDFCGF Assay for Matrix Metallopeptidase 1 (MMP1) Biomarker Activity (AID 2283064). The following applies: primary human foreskin fibroblasts; actives raise or lower the signal. The essentials: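 Primary human foreskin fibroblasts exposed to chemicals for 24 h; MMP1 measured by ELISA. Cytotoxicity tracked by SRB staining in parallel cultures; bidirectional fit relative to DMSO.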

Read-out in assay [14]: Vascular cell adhesion molecule 1 (VCAM1), VCAM1 (gene 7412)
Nature of the assay: BSK_hDFCGF_VCAM1: BioMAP Diversity Plus: hDFCGF Assay for Vascular cell adhesion molecule 1 (VCAM1) Biomarker Activity (AID 2283065).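 On AC50: VCAM-1 protein level quantified by ELISA after 24 h chemical exposure.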 The note with it: primary human foreskin fibroblasts; actives raise or lower the signal. The procedure, abridged: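 ELISA readout of VCAM-1 on human dermal fibroblast primary cultures, 24 h after chemical exposure. Gain or loss of signal fitted in both directions against DMSO baseline.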

Read-out in assay [15]: Plasminogen activator inhibitor-1 (PAI1), SERPINE1 (gene 5054)
The assay can be described thus: BSK_hDFCGF_PAI1: BioMAP Diversity Plus: hDFCGF Assay for Plasminogen activator inhibitor-1 (PAI1) Biomarker Activity (AID 2283066). The note with it: primary human foreskin fibroblasts; actives raise or lower the signal. The procedure, abridged: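 PAI-1 levels, determined by ELISA, served as the endpoint in human foreskin fibroblast cultures exposed to compound for 24 h, with DMSO as baseline.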

Read-out in assay [16]: Intercellular Adhesion Molecule 1 (ICAM1), ICAM1 (gene 3383)
The assay can be described thus: BSK_KF3CT_ICAM1: BioMAP Diversity Plus: KF3CT Assay for Intercellular Adhesion Molecule 1 (ICAM1) Biomarker Activity (AID 2283067). The following applies: primary human keratinocytes with fibroblasts; actives raise or lower the signal. The essentials:
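Cell-surface ICAM-1 was measured by ELISA 24 h after dosing primary human skin keratinocytes co-cultured with fibroblasts. Parallel SRB staining tracked overt cytotoxicity. Gain or loss of signal was fitted relative to DMSO.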

Read-out in assay [17]: Interferon-gamma inducible Protein 10 (IP10), CXCL10 (gene 3627)
The assay can be described thus: BSK_KF3CT_IP10: BioMAP Diversity Plus: KF3CT Assay for Interferon-gamma inducible Protein 10 (IP10) Biomarker Activity (AID 2283068). The note with it: primary human keratinocytes with fibroblasts; actives raise or lower the signal. The procedure, abridged:
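In a primary skin co-culture of keratinocytes and fibroblasts, IP-10 is quantified by ELISA at 24 h after dosing. SRB staining of parallel wells monitors overt toxicity. Curves are fitted both directions against DMSO.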

Assay [18] can be described thus: BSK_KF3CT_SRB: Viability Assessment in the BioMAP Diversity Plus: KF3CT Assay (AID 2283069).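 Further: total protein by sulforhodamine B staining as a cytotoxicity measure; read 24 h after compound addition.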 The following applies: primary human keratinocytes with fibroblasts. The procedure, abridged:
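Human keratinocyte and foreskin fibroblast co-culture exposed to chemical for 24 h. Total protein measured in parallel cultures by 0.1% sulforhodamine B staining after 10% TCA fixation, read at 560 nm; bidirectional fit relative to DMSO.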

One may read the AC50 as the concentration giving half of the maximal activity seen. Regarding `CCNc1nc(Cl)nc(NC(C)C)n1`, the result in assay [1], in [2], in [3], in [4], in assay [6] and in assay [7] was inactive. Further, the outcome in [8], in assay [9], in assay [10], in assay [11], in [12] and in assay [13] was inactive. The result in assay [14], in assay [15], in assay [16] and in [18] was inactive. The AC50 in [5] was 20 µM (active); in assay [17] it was 0.148 µM (active).
As for `CNC(=O)ON=CC(C)(C)SC`, the result in assay [1], in assay [2], in assay [3], in [6], in assay [7] and in assay [8] was inactive. The outcome in assay [9], in assay [10], in [11], in [12], in assay [13] and in assay [14] was inactive. Besides, the result in assay [15], in [16] and in [18] was inactive. For the same compound, the half-maximal activity concentration (AC50) in assay [4] was 5.4 µM (active); in [5] it was 0.148 µM (active); in [17] it was 0.428 µM (active).
Regarding `CCCC1COC(Cn2cncn2)(c2ccc(Cl)cc2Cl)O1` (stereo not drawn), the result in [1], in [3], in assay [4], in assay [5], in assay [6] and in assay [7] was inactive. The result in assay [8], in assay [9], in assay [11], in [12], in assay [13] and in assay [14] was inactive. Further, the outcome in assay [15], in assay [16], in [17] and in assay [18] was inactive. Moreover, the AC50 was 7.5 µM (active) in assay [2] and 4.49 µM (active) in assay [10].
In the case of `COC(=O)c1ccccc1C(=O)OC`, the result in assay [1], in assay [2], in [3], in assay [4], in assay [5] and in assay [6] was inactive. Moreover, the result in assay [7], in assay [8], in assay [9], in assay [10], in [11] and in [12] was inactive. Also, the result in assay [13], in assay [14], in [15], in [16], in [17] and in [18] was inactive.
Consider `CCc1nn(C)c(C(=O)NCc2ccc(C(C)(C)C)cc2)c1Cl`, for which the result in assay [1], in assay [3], in assay [5], in assay [6] and in [8] was inactive. Further, the AC50 in assay [2] is 13.2 µM (active); in [4], 28.8 µM (active); in assay [7] it was 20 µM (active); in [9], 35.4 µM (active); in assay [10] it was 20 µM (active); in assay [11] it was 27.5 µM (active). Further, the AC50 in [12] was 32.1 µM (active); in [13], 32.2 µM (active); in [14], 20 µM (active); in assay [15], 15.5 µM (active); in assay [16], 32.9 µM (active); in assay [17], 18.7 µM (active). For the same compound, the AC50 in assay [18] is 32.4 µM (active).
For `N#Cc1cc(Br)c(O)c(Br)c1`, the outcome in [1], in [2], in assay [3], in assay [6], in [7] and in assay [8] was inactive. In addition, the result in [9], in assay [10], in assay [11], in assay [12], in assay [13] and in assay [14] was inactive. Moreover, the outcome in assay [15], in assay [16], in assay [17] and in assay [18] was inactive. Besides, the AC50 in assay [4] was 10.9 µM (active); in [5], 0.405 µM (active).
